# Assay outcomes as filed in PubChem.
# N-glyco inh: blocks N-linked glycosylation in D54 reporter cells. AID 588692. hit rate 0.23% among 360,000. reporter increase, % at 12.5 µM. D54 ERlucT glycosylation luciferase reporter, 24 h; percent of 100 nM tunicamycin response;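 active = mean luciferase reporter signal, scaled so untreated is 0 and the glycosylation-blocking control 100, at or above a set limit in every replicate; inconclusive = mean reaches the limit but not every replicate does; inactive = mean below the limit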;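 also: luciferase carries N-glycosylation sites so blocking glycosylation raises the light; 0% = median of neutral control wells and 100% = median of 100 nM tunicamycin wells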
# LMP1 NFkB inh: reduces LMP1-driven NF-kappaB luciferase signal. LMP1-induced NF-kappaB luciferase reporter cells, luminescence. inhibition, % at 12.5 µM. hit rate 0.69% among 350,000. AID 504558; in the data active = inhibition above about 41%; inconclusive = no clear call, values can overlap the other calls;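 also: 0% = neutral control wells and 100% = reference inhibitor control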
# Env fusion inh: blocks HIV Env-driven cell-cell fusion; HeLa-JRFL Env/CEM21 cell fusion, luciferase; inhibition, % at 12.3 µM; hit rate 1.1% among 360,000; AID 651610;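 active = mean replicate inhibition score of at least 50 and every replicate individually at or above 50; inconclusive = only one of the two criteria met; inactive = mean below 50 and not all replicates reaching 50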;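 also: 0% = plate neutral controls and 100% = maraviroc near 300 nM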
# Shn3 3UTR inh: reduces Shn3 3'UTR luciferase signal in osteoblasts; AID 588674; hit rate 0.52% among 360,000; Clone20 osteoblast Shn3 3'UTR firefly luciferase, 24 h; inhibition, % at 12.5 µM;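 active = mean inhibition of at least 75% with every replicate also reaching 75%; inconclusive = mean inhibition at least 75% but some replicate below; inactive = mean inhibition below 75%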;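 also: 0% = median of neutral control wells and 100% = pilot-screen positive control compound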
# NSD2 HMT inh: NSD2 (human) methyltransferase inhibition | NSD2 peptide methylation, AlphaScreen, 120 min | inhibition, % at 12.5 µM | hit rate 0.54% among 310,000 | AID 743445; in the data active = inhibition above about 50%
# Target sequence (O96028 whole entry, looked up): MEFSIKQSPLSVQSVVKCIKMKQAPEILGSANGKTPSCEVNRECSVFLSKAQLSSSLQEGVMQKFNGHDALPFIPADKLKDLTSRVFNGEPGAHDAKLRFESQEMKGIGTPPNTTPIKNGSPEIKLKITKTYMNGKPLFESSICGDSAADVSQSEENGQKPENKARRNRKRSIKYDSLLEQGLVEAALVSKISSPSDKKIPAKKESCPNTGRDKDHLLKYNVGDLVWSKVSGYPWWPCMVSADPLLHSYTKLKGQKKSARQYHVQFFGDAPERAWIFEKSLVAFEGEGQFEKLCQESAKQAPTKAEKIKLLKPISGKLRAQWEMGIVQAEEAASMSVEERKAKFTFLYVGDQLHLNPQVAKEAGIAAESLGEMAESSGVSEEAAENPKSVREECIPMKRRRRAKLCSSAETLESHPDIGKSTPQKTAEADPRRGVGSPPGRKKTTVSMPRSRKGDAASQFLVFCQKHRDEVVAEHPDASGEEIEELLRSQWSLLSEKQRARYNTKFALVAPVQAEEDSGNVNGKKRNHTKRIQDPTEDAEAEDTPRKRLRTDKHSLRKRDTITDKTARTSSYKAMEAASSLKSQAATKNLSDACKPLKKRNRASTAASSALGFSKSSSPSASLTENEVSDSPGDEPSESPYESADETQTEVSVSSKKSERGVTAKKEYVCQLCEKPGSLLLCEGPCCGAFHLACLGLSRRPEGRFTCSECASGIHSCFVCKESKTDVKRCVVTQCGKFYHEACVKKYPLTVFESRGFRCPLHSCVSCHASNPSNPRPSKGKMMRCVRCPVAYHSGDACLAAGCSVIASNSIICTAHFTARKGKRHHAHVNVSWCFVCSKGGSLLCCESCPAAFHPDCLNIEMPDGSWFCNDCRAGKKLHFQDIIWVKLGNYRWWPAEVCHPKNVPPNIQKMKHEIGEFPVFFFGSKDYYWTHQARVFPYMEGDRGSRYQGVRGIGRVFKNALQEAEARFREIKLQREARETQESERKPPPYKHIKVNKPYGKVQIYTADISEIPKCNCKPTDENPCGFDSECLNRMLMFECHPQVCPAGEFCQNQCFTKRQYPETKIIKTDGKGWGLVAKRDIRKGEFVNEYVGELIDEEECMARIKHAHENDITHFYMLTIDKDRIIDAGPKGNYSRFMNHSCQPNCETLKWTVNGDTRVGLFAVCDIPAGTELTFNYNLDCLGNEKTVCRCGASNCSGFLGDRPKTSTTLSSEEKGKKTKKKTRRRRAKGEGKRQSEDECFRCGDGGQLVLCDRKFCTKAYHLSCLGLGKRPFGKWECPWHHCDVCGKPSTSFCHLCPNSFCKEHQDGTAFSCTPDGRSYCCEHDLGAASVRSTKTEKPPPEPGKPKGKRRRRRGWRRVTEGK
# PAX8 inh HTS: inhibitors of PAX8 transcriptional activity in RMG-I cells; inhibition, % at 12.6 µM; RMG-I TPO-luciferase reporter, SteadyGlo, 24 h; hit rate 1.2% among 360,000;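 active = mean replicate inhibition at least 60% with every replicate also reaching 60%; inconclusive = only one of the two criteria is met; inactive = mean below 60% and not all replicates reaching 60%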;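 also: luciferase light reporting Pax8 driven TPO promoter activity; plate controls were median of neutral control wells for no effect and mitoxantrone controls for full effect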
# * marks the source's active call; other numbers are inactive results; i = inactive; ? = inconclusive; . = no result shown; [ ] = remark or other dose. Sampled rows, rich in hits. Any-hit rate of the full collection: about 2.8%.
SMILES,N-glyco inh,LMP1 NFkB inh,Env fusion inh,Shn3 3UTR inh,NSD2 HMT inh,PAX8 inh HTS
C[C@@H]1CN([C@H](C)CO)C(=O)c2cc(C#Cc3cccc(F)c3)cnc2O[C@@H]1CN(C)CC1CC1,.,.,12.3[16.7 µM],.,.,.
CCCCN1C(=O)Cc2c1nc(N)c1c(N)nc(N(CCC)CCC)c(C#N)c21,-1.3,23.2,-4.7,35.0,18.3,.
NS(=O)(=O)c1ccc(NC(=O)c2cc(Cl)sc2Cl)cc1,-3.2,0.7,4.2,12.1,4.4,62.8*
CCN(CC)c1nc(Oc2ccc(C(=O)OC)cc2)nc(N2CCOCC2)n1,-2.0,52.4*,13.3,49.6,-5.9,-10.7
C[C@@H]1CN([C@@H](C)CO)S(=O)(=O)c2ccc(C#Cc3ccccc3F)cc2O[C@H]1CN(C)C(=O)Cc1ccccc1,.,.,22.7[16.7 µM],.,.,91.5*
COc1ccc(S(=O)(=O)N(C)C[C@H]2Oc3c(NC(=O)Nc4ccc(C(F)(F)F)cc4)cccc3C(=O)N([C@@H](C)CO)C[C@H]2C)cc1,.,.,107.7*[16.7 µM],.,.,105.8*
Cc1cccc(-c2nc(CN3CCCC(C(=O)NC4CCCC4)C3)c(C)o2)c1 (stereo not given),-3.8,9.1,2.1,18.8,2.2,29.2
CCCNC(=O)C[C@H]1CC[C@H]2[C@@H](COC[C@@H](O)CN2C(=O)Nc2ccccc2OC)O1,.,.,.,.,.,12.4
O=C(C1CCCCC1)N1C[C@@H]2[C@H](c3ccccc31)[C@@H](CO)N2C(=O)c1ccccc1F,.,.,.,.,.,8.5
CCc1ccc(-c2nc(CSCC(=O)NCc3ccco3)c(C)o2)cc1,-1.1,19.0,9.3,45.7,-0.4,64.4*
CS(=O)(=O)Nc1ccc2c(c1)[C@@H]1C[C@@H](CC(=O)NCc3ccc(Oc4ccccc4)cc3)O[C@@H](CO)[C@@H]1O2,.,.,-237.9[16.7 µM],.,.,84.1*
C[C@@H]1CN([C@H](C)CO)C(=O)c2cc(NC(=O)c3ccncc3)ccc2O[C@@H](C)CCCCO[C@H]1CN(C)Cc1ccc(C(F)(F)F)cc1,.,.,19.8[16.7 µM],.,.,82.5*
Cc1ccc(NC(=O)c2ccc(CN3CCc4ccccc4C3)cc2)cc1,-4.8,10.4,93.4*,-22.5,2.7,.
O=C(C[C@H]1C[C@H]2c3cc(NC(=O)C4CCC4)ccc3O[C@H]2[C@@H](CO)O1)NCc1ccc2c(c1)OCO2,.,.,77.8*[16.7 µM],.,.,4.2
COC(=O)c1ccc(/C=C2/SC(=S)N(CCCC(=O)Nc3ccccn3)C2=O)cc1,-3.9,22.6,39.5,9.8,-2.2,9.0
Cc1ccsc1/C=N\Nc1cn[nH]c(=O)c1Cl,9.5,-10.7,56.0*,-10.8,-6.6,-41.6
COc1cccc(CNC(=O)C[C@H]2C=C[C@H](NC(=O)C3CC3)[C@H](CO)O2)c1,.,.,0.0[16.7 µM],.,.,8.6
C=C(CN(C)C)C(=O)c1ccc(C)cc1C,-15.7,-8.5,-4.6,96.7*,0.6,85.1*
CCC(=O)N(C)C[C@H]1Oc2cc(-c3cncnc3)ccc2S(=O)(=O)N([C@@H](C)CO)C[C@H]1C,.,.,-15.5[16.7 µM],.,.,.
COc1ccc(CCN2C(=O)c3[nH]nc(-c4ccccc4O)c3C2c2cccc(O)c2)cc1OC (stereo not given),-2.1,3.1,75.5*,18.4,7.0,23.0
COc1ccc(NC(=O)c2cc3c(CO)cnc(C)c3oc2=Nc2cccc(F)c2)c(OC)c1,-4.9,46.8*,19.3,-12.3,-2.1,10.0
COc1cc2c(cc1OC)C(c1ccc(Cl)cc1)=NCC2,-3.5,10.8,10.8,20.4,1.1,2.9
Cc1ccc2c(c1)S/C(=C\c1cccc[n+]1C)N2CCO,0.6,1.7,5.4,-16.5,1.4,21.5
C[C@H](CO)N1C[C@H](C)[C@H](CN(C)S(=O)(=O)c2ccccc2)OCCCC[C@H](C)Oc2ccc(NS(=O)(=O)c3ccc(Cl)cc3)cc2C1=O,.,.,-23.7[16.7 µM],.,.,83.5*
COc1ccc2[nH]c3c(=O)n(CCCCC(=O)NCCN4CCCC4)c(=S)[nH]c3c2c1,2.1,-5.5,.,-24.1,1.0,.
SMILES,N-glyco inh,LMP1 NFkB inh,Env fusion inh,Shn3 3UTR inh,NSD2 HMT inh,PAX8 inh HTS
COc1ccc(CCNC(=O)[C@@H]2c3ccccc3C(=O)N(CC34CC5CC(CC(C5)C3)C4)[C@H]2c2ccc(CO)cc2)cc1,.,.,40.1[16.7 µM],.,.,3.4
COc1ccc(C(=O)C(CCCCC(CN(C)C)C(=O)c2ccc(OC)cc2)CN(C)C)cc1 (stereo not given),-7.7,-30.0,.,-28.4,9.1,.
COC(=O)c1c(NC(=O)C(Cl)Cl)sc2c1C(C(=O)OC)CC2 (stereo not given),-1.4,-26.9,-81.9,-7.4,0.4,63.7*
COc1ccc(S(=O)(=O)N2CCCCC2)cc1NC(=O)Cc1sc(C)nc1-c1ccc(F)cc1,-6.7,-6.0,80.4*,10.1,-12.4,24.9
CC=Cc1ccc2n(c1=O)C[C@@H]1[C@@H](CO)[C@H](C(=O)NC3CCCCC3)N(CCC)[C@H]21 (mixture of isomers),.,.,.,.,.,4.8
COc1ccc(C(=O)/C=C/C(=O)N(CC(=O)NC2CCCCC2)CC2CCCO2)c(O)c1 (stereo not given),-16.3,28.9,-206.9,-8.3,10.2,82.1*
CCN(CC)c1ccc(/C=N/N2C(C)CCCC2C)c(O)c1 (stereo not given),0.8,2.7,73.4*,10.0,3.8,-10.7
CCC(=O)N(C)C[C@H]1Oc2ncc(C#Cc3ccccc3)cc2C(=O)N([C@H](C)CO)C[C@H]1C,.,.,9.0[16.7 µM],.,.,.
Cc1ccc2[nH]c3c(N4CCc5ccccc5C4)ncnc3c2c1,6.6,26.1,81.3*,82.1,1.3,5.4
COc1ccc(CC2C(=O)NC(C)C(=O)N(C)C3Cc4ccc(cc4)Oc4cc(ccc4O)CC(C(=O)NC(C)C(=O)NC(C)C(=O)N2C)N(C)C3=O)cc1 (stereo not given),-18.3,81.6*,77.1*,95.0*,-4.2,110.0*
C[C@H](CO)N1C[C@H](C)[C@@H](CN(C)C(=O)[C@H](C)c2ccccc2)OCc2ccccc2-c2c(n(C)c3ccccc23)C1=O,.,.,.,.,.,9.4
C[C@H](NC(=O)c1nc[nH]c1C(=O)N[C@@H](Cc1ccccc1)C(=O)OC(C)(C)C)c1ccccc1,-2.7,-1.3,-16.6,8.4,.,41.2
Cc1nn(C2CCS(=O)(=O)C2)c(Cl)c1/C=C/C(=O)OCC(=O)c1c[nH]c2ccccc12 (stereo not given),-3.2,9.4,36.4,47.4,3.0,25.4
CC(C)c1ccc(OCc2cccc(C(=O)N/N=C/c3cccnc3)c2)cc1,-8.7,62.5*,.,19.9,-3.9,29.6
CN(Cc1cnc2nc(N)nc(N)c2n1)c1ccc(C(=O)NC(CCC(=O)O)C(=O)O)c2ccccc12 (stereo not given),0.3,?,64.3*,44.4,1.0,54.5
O=C(C[C@@H]1CC[C@@H]2[C@H](COC[C@@H](O)CN2Cc2cccc(C(F)(F)F)c2)O1)NCc1ccc(Cl)cc1,.,.,-6.8[16.7 µM],.,.,21.6
CC(C)(C)OC(=O)CC(S(=O)(=O)c1ccccc1)S(=O)(=O)c1ccccc1,-1.3,-4.0,22.1,58.8,-1.0,85.9*
C[C@H](CO)N1C[C@H](C)[C@H](CN(C)Cc2ccccc2)OCCCC[C@H](C)Oc2ccc(N(C)C)cc2C1=O,.,.,-14.6[16.7 µM],.,.,13.0
C=CC(=O)Nc1cccc(Oc2ncnc3[nH]cc(-c4cnc5ccccc5c4)c23)c1,-12.8,12.3,57.1*,32.1,.,46.9
O=C1C(=C2CCCCC2)SC(=S)N1Cc1ccco1,-2.5,44.2*,39.9,-8.5,.,.
COc1ccc(S(=O)(=O)N2CCCCN3[C@H](CO)[C@@H](c4ccc(-c5cccnc5)cc4)[C@@H]3C2)cc1,.,.,.,.,.,6.2
COc1ccc(C(O)(C2CCCCC2)C(CN2CCOCC2)c2ccccc2)cc1 (stereo not given),-8.7,8.8,74.3*,17.0,-0.5,8.4
